PubChem BioAssay (Tox21)
Inconclusive results are not listed. Activity calls are given as the source filed them. Unless noted, calls follow the shape of the full dose curve.

Key:
[1] = qHTS assay to identify small molecule antagonists of the vitamin D receptor (VDR) signaling pathway - cell viability counter screen (AID 743225; active = well fitted curve in the direction sought with a large enough effect in the repeat runs; an effect the other way counts as inactive or inconclusive; also: % is scaled to controls: 0 for no effect and ±100 for the full control effect; nearly all actives have a fitted effect of over 50% in size)
Method in brief: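 Parallel cytotoxicity test: VDR-UAS-bla HEK 293T, 3 nM (final) 1-alpha,25-dihydroxyvitamin D3 with test compound, 16 h, 37C. Endpoint is CellTiter-Glo luminescence in the same wells.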

[2] = qHTS assay to identify small molecule agonists of the NFkB signaling pathway (AID 1159509; active = well fitted curve in the direction sought with a large enough effect in the signal ratio in the repeat runs, not every such curve was filed as active; the % refers to the signal ratio; also: series mostly up to about 61 µM; % is scaled to controls: 0 for no effect and ±100 for the full control effect)
Method in brief: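 After overnight attachment, reporter cells received test compounds, DMSO or positive controls and were incubated 5 hr at 37 C. FRET substrate was then added for 1.5 hr at room temperature before dual-emission fluorescence reading.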

[3] = qHTS assay to identify small molecule agonists of the NFkB signaling pathway - cell viability counter screen (AID 1159515); also: series mostly up to about 61 µM; % is scaled to controls: 0 for no effect and ±100 for the full control effect; nearly all actives have a fitted effect of over 55% in size
Method in brief: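 NFkB-bla ME-180 cells, 2,000/well, were plated overnight at 37 C, 5% CO2, then exposed to compounds in DMSO for 5 hr. After the bla FRET read, CellTiter-Glo was added to the same wells; luminescence was read after 30 min at room temperature.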

[4] = qHTS assay to identify small molecule agonists of the endoplasmic reticulum stress response signaling pathway (AID 1159516; active = well fitted activation curve with a large enough effect in the signal ratio in the repeat runs, not every such curve was filed as active; the % refers to the signal ratio; also: % is scaled to controls: 0 for no effect and ±100 for the full control effect)
Method in brief: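 CellSensor ESRE-bla HeLa cells, carrying a beta-lactamase reporter driven by the ER stress response element, were plated overnight and exposed to compounds for 5 hr at 37 C. Reporter activity was read as FRET substrate fluorescence after 2 hr at room temperature.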

[5] = qHTS assay to identify small molecule agonists of the endoplasmic reticulum stress response signaling pathway - cell viability counter screen (AID 1159517); also: series mostly up to about 61 µM; % is scaled to controls: 0 for no effect and ±100 for the full control effect; nearly all actives have a fitted effect of over 50% in size
Method in brief: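 Cells, HeLa ESRE-bla; density, 1,500/well; dosing, 5 hr at 37 C, 5% CO2; readout, CellTiter-Glo luminescence after 30 min RT.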

[6] = qHTS assay to identify small molecule antagonists of the retinoid-related orphan receptor gamma (ROR-gamma) signaling pathway - cell viability counter screen (AID 1159520; active = well fitted curve in the direction sought with a large enough effect in the repeat runs; an effect the other way counts as inactive or inconclusive; also: % is scaled to controls: 0 for no effect and ±100 for the full control effect; nearly all actives have a fitted effect of over 50% in size)
Method in brief: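 Cytotoxicity was read from cellular ATP (CellTiter-Glo luminescence) after 16 hr at 37 C with 1 uM doxycycline induction. The inducer was added 2 hr after compound transfer to Tet-on ROR gamma CHO cells.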

[7] = molecular target: Nuclear receptor ROR-gamma (Homo sapiens) (UniProt P51449); assay: qHTS assay to identify small molecule antagonists of the retinoid-related orphan receptor gamma (ROR-gamma) signaling pathway (AID 1159521; active = well fitted curve in the direction sought with a large enough effect in the repeat runs; an effect the other way counts as inactive or inconclusive;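 also: CHO cells with doxycycline inducible ROR-gamma driving an RORE luciferase reporter; top concentration of the series differs between compounds; % is scaled to controls: 0 for no effect and ±100 for the full control effect; nearly all actives have a fitted effect of over 50% in size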)
Method in brief: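 Decreased RORE-driven luciferase luminescence indicates antagonism. Tet-on RORγ CHO cells received compound, then 1 uM final doxycycline 2 h later; signal read after 16 h incubation.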

[8] = qHTS assay to identify small molecule agonists of the AP-1 signaling pathway - cell viability counter screen (AID 1159525); also: nearly all actives have a fitted effect of over 55% in size
Method in brief: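 Luminescent ATP readout (Cell Titer Glo, 30 min RT), normalised to DMSO and tetra n-octyl ammonium bromide controls. Cells were ME-180 AP-1-bla in 0.5% dialyzed FBS Opti-MEM, with a 5 h, 37 °C compound exposure.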

[9] = qHTS assay to identify small molecule agonists of the vitamin D receptor (VDR) signaling pathway - cell viability counter screen (AID 743224; active = well fitted curve in the direction sought with a large enough effect in the repeat runs; an effect the other way counts as inactive or inconclusive)
Method in brief: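 VDR-bla cells were preincubated 4 h at 37C/5% CO2, then exposed to compounds for 16 h. After the 2 h room-temperature bla FRET read, CellTiter-Glo was added to the same wells and luminescence read after 30 min.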

[10] = qHTS assay to identify small molecule agonists of the AP-1 signaling pathway (AID 1159526); also: % is scaled to controls: 0 for no effect and ±100 for the full control effect

CCN(CC)CCOc1ccc(Cc2ccccc2)cc1
inactive: Potency [1] | outcome [2] | outcome [3] | outcome [4] | outcome [5] | Potency [6] | Potency [7] | outcome [8]

CCCS(=O)c1ccc2nc(NC(=O)OC)[nH]c2c1 (stereo unspecified)
inactive: Potency [9] | outcome [2] | outcome [3] | outcome [4] | outcome [5] | Potency [6] | Potency [7] | Potency [10]

Nc1ccc2ccccc2c1S(=O)(=O)O
inactive: Potency [9] | Potency [1] | outcome [2] | outcome [3] | outcome [4] | outcome [5] | Potency [6] | Potency [7] | outcome [8]

O=C1CCCCC1C1CCCCC1 (stereo unspecified)
inactive: Potency [9] | outcome [2] | outcome [3] | outcome [4] | outcome [5] | Potency [6] | Potency [7] | Potency [10]

CC(C)C(=O)OC/C=C/c1ccccc1
inactive: Potency [9] | outcome [2] | outcome [3] | outcome [4] | outcome [5] | Potency [6] | Potency [7] | Potency [10]

O=Cc1ccc(O)c(O)c1O
inactive: Potency [1] | outcome [2] | outcome [3] | outcome [4] | outcome [5] | Potency [6] | Potency [7] | outcome [8]

COC(=O)c1ccc2cc(C(=O)OC)ccc2c1
inactive: Potency [1] | outcome [2] | outcome [3] | outcome [4] | outcome [5] | activity, negative = cytotoxicity [6] -0.583% [at 19 µM] | activity change, negative = inhibition [7] 0.445% [at 19 µM] | viability change, negative = cytotoxic [8] 2.85% [at 15.8 µM]

Cc1ccc([N+](=O)[O-])c(N)c1
inactive: Potency [9] | outcome [2] | outcome [3] | outcome [4] | outcome [5] | Potency [6] | Potency [7] | outcome [8]

Cc1c(-c2ccccc2)oc2c(C(=O)OCCN3CCCCC3)cccc2c1=O
inactive: Potency [9] | outcome [2] | outcome [3] | outcome [4] | outcome [5] | Potency [6] | Potency [7] | outcome [8]

CC(C)O
inactive: outcome [2] | outcome [3] | outcome [4] | outcome [5] | Potency [6]

OCC(CBr)(CBr)CBr
inactive: Potency [9] | Potency [1] | outcome [2] | outcome [3] | outcome [4] | outcome [5] | Potency [6] | Potency [7] | Potency [10]

COc1cc2c(cc1N)oc1ccccc12
inactive: Potency [1] | outcome [2] | outcome [3] | outcome [4] | outcome [5] | Potency [6] | Potency [7] | Potency [10]

CC(CNC1CCCCC1)OC(=O)c1ccccc1 (stereo unspecified)
inactive: Potency [9] | outcome [2] | outcome [3] | outcome [4] | outcome [5] | Potency [6] | outcome [8] | Potency [10]

CC(C)(C)C1CCCCC1=O (stereo unspecified)
inactive: Potency [9] | outcome [2] | outcome [3] | outcome [4] | outcome [5] | Potency [6] | outcome [8] | Potency [10]

C[C@@H]1CN(c2c(F)c(F)c3c(=O)c(C(=O)O)cn(C4CC4)c3c2F)C[C@H](C)N1
inactive: Potency [9] | outcome [2] | outcome [3] | outcome [4] | outcome [5] | activity, negative = cytotoxicity [6] 3.95% [at 19 µM] | viability change, negative = cytotoxic [8] 7.6% [at 15.8 µM] | activation [10] -3.66% [at 15.8 µM]

Cn1cnc2c(F)c(Nc3ccc(Br)cc3Cl)c(C(=O)NOCCO)cc21
inactive: Potency [9] | outcome [2] | outcome [3] | outcome [4] | outcome [5] | Potency [6] | outcome [8] | Potency [10]

NS(=O)(=O)c1cc(-c2nn[nH]n2)c(NCc2cccs2)cc1Cl
inactive: Potency [9] | Potency [1] | outcome [2] | outcome [3] | outcome [4] | outcome [5] | Potency [6] | Potency [7] | Potency [10]

Cc1cc(S(=O)(=O)O)c(N)cc1Cl
inactive: Potency [9] | outcome [2] | outcome [3] | outcome [4] | outcome [5] | Potency [6] | outcome [8] | Potency [10]

O=c1[nH]c(=O)n([C@H]2C[C@H](O)[C@@H](CO)O2)cc1C(F)(F)F
inactive: Potency [9] | outcome [2] | outcome [3] | outcome [4] | outcome [5] | Potency [6] | outcome [8] | Potency [10]

C1CSCCS1
inactive: Potency [9] | outcome [2] | outcome [3] | outcome [4] | outcome [5] | Potency [6] | outcome [8] | Potency [10]

COc1cc(N)c(Cl)cc1C(=O)NC1CCN(Cc2ccccc2)CC1
inactive: Potency [9] | outcome [2] | outcome [3] | outcome [4] | outcome [5] | Potency [6] | outcome [8] | Potency [10]

O=C1C=CC(=O)O1
inactive: Potency [9] | Potency [1] | outcome [2] | outcome [3] | outcome [4] | outcome [5] | Potency [6] | outcome [8] | Potency [10]

CCCCCCn1c(=O)c2c(ncn2C)n(C)c1=O
inactive: Potency [9] | outcome [2] | outcome [3] | outcome [4] | outcome [5] | Potency [6] | outcome [8] | Potency [10]

Clc1cccc(-c2cc(Cl)cc(Cl)c2)c1
inactive: Potency [9] | outcome [2] | outcome [3] | outcome [4] | outcome [5] | Potency [6] | Potency [7]

CCc1nnc(NS(=O)(=O)c2ccc(N)cc2)s1
inactive: Potency [9] | Potency [1] | outcome [2] | outcome [3] | outcome [4] | outcome [5] | Potency [6] | outcome [8] | Potency [10]

Oc1ccccc1C=NCc1ccccc1
inactive: Potency [9] | Potency [1] | outcome [2] | outcome [3] | outcome [4] | outcome [5] | Potency [6] | outcome [8] | Potency [10]

Cc1cc(NS(=O)(=O)c2ccc(N)cc2)nc(C)n1
inactive: Potency [9] | outcome [2] | outcome [3] | outcome [4] | outcome [5] | Potency [6] | outcome [8] | Potency [10]

CCCCN1C[C@H](O)[C@@H](O)[C@H](O)[C@H]1CO
inactive: Potency [9] | outcome [2] | outcome [3] | outcome [4] | outcome [5] | Potency [6] | outcome [8] | Potency [10]
